# Calb FLC: C. albicans growth modulation with fluconazole. C. albicans CaCi-2 (fluconazole-resistant clinical isolate) + fluconazole, Alamar Blue growth, 48 h. growth inhibition, % (no concentration beside the values). hit rate 0.57% among 300,000. AID 1979;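 active = growth inhibition above about 58% in most replicates, limit read from the data, passing the limit was not always enough; inconclusive = exactly half the replicates above a set limit; inactive = most replicates below a set limit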;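 note: all wells also contain fluconazole at 8 µg/ml as a sub-toxic cotreatment; 0% = median of DMSO wells and 100% = median of geldanamycin control wells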
# PP1 counter: counter-screen for PP5 inhibitors: inhibitors of human PP1-alpha. hit rate 0.9% among 320,000. inhibition, % at 6.7 µM. purified PP1alpha, OMFP fluorescence. P62136;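 active = inhibition above the mean inhibition of all tested compounds plus 3 SD, computed separately for each screening campaign, cut at about 15% in these data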
# Target sequence (P62136 whole entry, looked up): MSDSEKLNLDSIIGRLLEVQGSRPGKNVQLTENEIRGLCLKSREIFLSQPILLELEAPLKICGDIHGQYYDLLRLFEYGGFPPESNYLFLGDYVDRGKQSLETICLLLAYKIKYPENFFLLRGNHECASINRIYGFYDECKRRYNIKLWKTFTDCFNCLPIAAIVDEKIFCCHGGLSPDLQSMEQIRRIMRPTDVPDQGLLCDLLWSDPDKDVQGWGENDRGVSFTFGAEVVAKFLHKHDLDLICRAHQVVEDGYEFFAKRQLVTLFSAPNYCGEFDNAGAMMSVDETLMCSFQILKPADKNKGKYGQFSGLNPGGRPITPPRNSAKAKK
# Beta cell apopt: blocks beta cell apoptosis; INS-1E cytokine-induced death, ATP luminescence, 48 h; percent of positive-control rescue, neutral wells zero; protection from apoptosis, % (test concentration not listed); hit rate 0.8% among 300,000; AID 435005;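 active = Every replicate reaches about 75%, or at least half do and their mean reaches it too, limit read from the data; inconclusive = At least half of replicates reach the limit but their mean does not; inactive = Under half of replicates reach the limit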;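 note: 0% = cytokine-treated negative control wells and 100% = positive control rescue; higher means more ATP so stronger rescue from cytokine killing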
# Mdm2-MdmX inh: inhibitors of human Mdm2/MdmX interaction; O15151+Q00987; SaOS-2 split-luciferase Mdm2/MdmX complementation, luminescence; inhibition, % at 8 µM; hit rate 3% among 330,000; AID 485346;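 active = inhibition of at least 50% at 8 µM in the primary screen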
# PP5 primary: inhibitors of human protein phosphatase 5 (PP5); inhibition, % at 6.7 µM; hit rate 0.18% among 320,000; P53041; purified PP5c, OMFP substrate fluorescence;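 active = inhibition above the campaign's mean inhibition across all tested compounds plus 3 SD, cut at about 9.5% in these data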;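 note: 0% = DMSO only and 100% = 100 µM cantharidin control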
# CSC inhib: blocks cancer stem cells; cancer stem cell-like cells viability, luminescence; inhibition, % at 7.5 µM; hit rate 1.1% among 300,000; AID 2717; in the data active = inhibition above about 75%; inconclusive = no clear call, values can overlap the other calls; tested in HMLE shEcad cells
# Mdm2 MdmX conf: confirmation of human Mdm2/MdmX interaction inhibitors; shares compounds with Mdm2-MdmX inh; Mdm2-MdmX binding, luminescent assay; inhibition, % at 8 µM; hit rate 55% among 10,000; in the data active = inhibition above about 40%
# FLuc counter: counter-screen for Mdm2/MdmX inhibitors: full-length luciferase; shares compounds with Mdm2-MdmX inh; SaOS-2 full-length luciferase counterscreen, luminescence; inhibition, % at 8 µM; hit rate 77% among 6,200; AID 504607;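 active = mean inhibition at 8 µM reaching about 37%, which flags the compound as non-specific, limit read from the data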;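 note: p53-null SaOS-2 cells with luciferase driven by a doxycycline-inducible promoter; compound on cells about two nights before reading with doxycycline added after day one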
# An asterisk follows results filed as active; ? = inconclusive; nt = not tested or not shown. Hits are enriched below; roughly 4.9% of the tested compounds scored in any of these assays.
SMILES,Calb FLC,PP1 counter,Beta cell apopt,Mdm2-MdmX inh,PP5 primary,CSC inhib,Mdm2 MdmX conf,FLuc counter
CCn1ccnc1CN1CCCCC1C(=O)Nc1ccc(Oc2cccnc2)cc1 (stereo not drawn),-4.5,-2.1,-2.2,49.1,-1.4,23.3,nt,nt
O=C(Nc1nc(-c2cc(Cl)sc2Cl)cs1)c1ccc(Br)s1,24.7,-8.6,nt,79.6*,0.9,39.4,7.1,nt
Cc1ccccc1N(C(=O)CNC(=O)c1ccco1)C(C(=O)NC1CCCCC1)c1cccnc1 (stereo not drawn),1.7,5.5,-0.8,25.9,2.1,-0.8,nt,nt
C/C(=N\Nc1nc2ccccc2s1)c1ccc2c(c1)OCO2,7.3,1.2,2.7,-133.3,3.4,0.4,nt,nt
CC(C)c1nnc(NC(=O)CCC(=O)NCc2ccccc2Cl)s1,1.2,-5.5,0.9,15.6,0.9,-0.6,nt,nt
Cc1cc([N+](=O)[O-])cc(C)c1OCC(=O)N/N=C/c1ccc(OC(=O)c2ccccc2)cc1,6.3,5.3,-0.7,6.8,1.4,-2.3,nt,nt
N=c1c2c(ncn1Cc1ccco1)Oc1ccc3ccccc3c1C2c1ccccc1 (stereo not drawn),-4.7,9.5,nt,86.0*,1.4,102.1*,55.6*,49.2*
Cc1ccc(Oc2nc(CN3CCOCC3)nc3sc4c(c23)CCC(C)C4)cc1 (stereo not drawn),25.6,-5.1,-8.5,11.1,-6.9,60.5,nt,nt
COc1cc(/C=N/NC(=S)Nc2cccc(S(=O)(=O)N(C)C)c2)cc(OC)c1O,?,2.1,-2.6,12.8,2.8,-8.8,nt,nt
NC(=O)c1c(NC(=O)c2ccccc2C(=O)O)sc2c1CCCC2,-7.0,-7.4,-2.1,12.0,2.4,-7.2,nt,nt
CC(=O)Nc1ccc(N=Cc2c(O)c3ccccc3oc2=O)cc1,-0.4,nt,-0.4,53.2*,nt,17.4,33.5,nt
O=C(NCCc1ccc(Cl)cc1)/C(=C/c1cccnc1)NC(=O)c1ccccc1,3.3,-2.3,27.2,-26.1,2.1,47.4,nt,nt
CC(C)n1cnc2c(NCc3ccccc3)cc(N[C@H](C)CO)cc21,nt,nt,114.2*,74.0*,nt,124.0*,78.7*,52.0*
CN(Cc1ccccc1)C(=S)NC(=O)c1cccs1,3.7,-1.4,16.9,16.7,2.5,4.5,nt,nt
CC(=O)Nc1ccc(NC(=O)CNC(=O)c2cccc(C)c2)cc1,-13.8,6.6,-2.4,2.3,2.8,9.2,nt,nt
Cc1oc2cc(O)cc(C)c2c(=O)c1-c1cnn(-c2ccccc2)c1,-3.3,1.2,5.4,57.8*,3.6,27.7,23.7,nt
Cc1ccc(S(=O)(=O)N2CCC(C(=O)NNC(=O)c3ccc(F)cc3)CC2)cc1,9.7,-4.0,nt,9.3,1.6,-1.1,nt,nt
O=C(Nc1nnc(-c2ccc3c(c2)OCCO3)o1)C1CCCCC1,11.3,-2.8,-9.2,-12.3,-1.2,4.8,nt,nt
Cc1ccc(-c2nn(-c3ccccc3)cc2/C=C/C(=O)Nc2nccs2)cc1,-2.6,-2.8,6.6,72.3*,-2.9,14.6,42.8*,37.4*
Cc1ccc(NC(=O)c2ccc(Nc3c([N+](=O)[O-])cc([N+](=O)[O-])cc3[N+](=O)[O-])cc2)cc1,9.4,15.0,67.0,79.2*,4.2,41.5,8.0,nt
COC(=O)c1cc(-c2ccc(Br)cc2)c2c(=O)[nH]c(=O)n(C)c2n1,-2.1,0.6,6.1,43.4,1.6,-3.4,nt,nt
CCOc1cc(C2NC(=O)CCC2[N+](=O)[O-])cc(Br)c1OC (stereo not drawn),3.8,-4.1,-4.0,-6.1,0.5,-4.8,nt,nt
Cc1nn(C)cc1C(=O)Nc1cc(Oc2ccc(Cl)cc2)cc([N+](=O)[O-])c1,3.3,0.9,4.7,21.3,3.6,-0.7,nt,nt
CCOc1ccc2c(C)nc(NC3=NC(C)(C)C=C(C)N3)nc2c1,-2.1,-0.6,-0.9,50.4*,1.6,25.4,33.9,nt
Cc1cccc(Nc2c3c(nc4ccccc24)CCC3)c1,?,3.1,34.0,26.9,2.4,38.7,nt,nt
SMILES,Calb FLC,PP1 counter,Beta cell apopt,Mdm2-MdmX inh,PP5 primary,CSC inhib,Mdm2 MdmX conf,FLuc counter
CC1(C)C2CCC1(C)C(OC(=O)CNc1ccccc1)C2 (stereo not drawn),0.6,-0.2,4.9,-7.6,1.1,-0.5,nt,nt
CCCCCCSc1ccc([C@H]2N[C@@](CC(C)C)(C(=O)OC)[C@H]3C(=O)N(C)C(=O)[C@@H]23)cc1OC,12.0,5.3,7.4,56.0*,5.7,38.4,0.3,nt
CCOc1cc(Br)c(Br)c(C=Nc2ccc(NC(C)=O)cc2)c1O,2.2,1.5,-3.5,67.9*,1.0,-0.7,76.4*,33.1
S=c1[nH]c2ncccc2o1,0.6,-2.3,-3.4,14.5,1.3,5.0,nt,nt
CCCCOc1ccccc1NC(=O)Cn1c(-c2nonc2N)nc2ccccc21,-1.0,-2.2,58.6,89.8*,0.6,61.4,20.1,nt
Cc1ccc(NC(=O)COc2ccccc2C(=O)NCc2ccccc2)cc1,nt,8.4,-0.7,7.8,7.1,13.2,nt,nt
Cc1nc2c3cc(F)ccc3n(Cc3ccccc3F)c2s1,35.8,1.1,-2.5,59.4*,2.9,55.0,45.4*,78.5*
O=C(NCc1ccccc1)c1nnc(CS(=O)(=O)c2ccccc2)o1,-1.3,-3.1,3.4,-7.5,-1.8,-7.0,nt,nt
CCN(CC)c1ccc(/C=N/N=C(N)N)c(O)c1,-0.3,2.2,9.7,61.5*,-0.8,66.0,51.5*,83.4*
CN=C1S/C(=C\c2cc(C)n(-c3ccccc3F)c2C)C(=O)N1C,52.7,3.7,23.1,55.6*,-0.5,15.5,39.5,99.6*
COc1cc(N/N=C(\C)c2ccc(O)c(C)c2)nc(-c2ccccc2)n1,12.6,2.0,22.6,87.1*,4.9,109.8*,66.0*,111.5*
Cc1ccccc1CC1(CO)CCCN(C(=O)c2ccc3ncccc3c2)C1 (stereo not drawn),16.8,0.7,-2.3,9.7,0.5,-12.3,nt,nt
Cc1ccc(Nc2nc(N/N=C\c3ccc4c(c3)OCO4)nc(N3CCOCC3)n2)cc1,51.5,-2.7,2.2,64.8*,2.2,53.8,57.0*,78.1*
CC(C(=O)NCc1ccccn1)c1ccc([N+](=O)[O-])cc1 (stereo not drawn),11.3,4.8,0.6,10.9,3.3,-3.3,nt,nt
Cc1ccc(S(=O)(=O)Nc2cc(-c3nn(C)c(=O)c4ccccc34)ccc2N2CCOCC2)cc1,31.4,-2.7,6.9,86.0*,1.9,-4.2,77.5*,29.6
CC(OC(=O)c1ccc(S(=O)(=O)N2CCCCC2)cc1)C(=O)Nc1ccc(C(N)=O)cc1 (stereo not drawn),nt,-3.8,nt,53.8*,0.4,nt,-16.1,nt
O=C(NCCCN1CCCC1)c1ccc2c(c1)N(Cc1cccc(Cl)c1)C(=O)c1ccccc1S2=O (stereo not drawn),-5.8,2.3,-4.1,53.1*,-0.3,-6.9,14.0,nt
Nc1c(N(CCC2=CCCCC2)C(=O)c2ccc([N+](=O)[O-])o2)c(=O)[nH]c(=O)n1Cc1ccccc1,-2.5,2.5,18.8,38.8,-0.2,2.2,nt,nt

# Compound activity as filed in PubChem.
